Assay results published in PubChem BioAssay (NCATS).
Records with an inconclusive call do not appear. Entries that show only a call come without a potency. Calls of active or inactive are those of the source. The call rests on the fitted dose curve; in most records, active means well fitted curve in the direction sought with a large enough effect; inconclusive means small, poorly fitted or top-dose-only effect, or another doubt; inactive means no such curve, though single readings can be large; an effect the other way counts as inactive or inconclusive.

Columns and labels:
[1] = qHTS of pediatric cancer cell lines to identify multiple opportunities for drug repurposing: Primary screen for control Hh wild type fibroblast cells (AID 1347106);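 further: a drop in luminescence marks cytotoxicity and a rise apparent proliferation; nearly all actives have a fitted effect of over 55% in size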
Summary of the method: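 Cells (500-1,000/well) in growth media were settled 5 h at 37 degrees C, then given compounds for 48 h. Viability was read as CellTiter-Glo luminescence. Primary runs used MIPE at 11 points (0.78 nM-46 µM) and NPC at 8 points (0.59 nM-46 µM); follow-ups used 11 points.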

[2] = qHTS of pediatric cancer cell lines to identify multiple opportunities for drug repurposing: Primary screen for Rh30 cells (AID 1347107); further: nearly all actives have a fitted effect of over 75% in size
Summary of the method: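 Viability after 48 h compound treatment at 37C, 500-1,000 cells/well, read as ATP luminescence with CellTiter-Glo. Primary screens used 11-point (MIPE, 0.78 nM-46 µM) or 8-point (NPC, 0.59 nM-46 µM) final concentrations; follow-up screens used 11-point dilutions.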

[3] = qHTS of pediatric cancer cell lines to identify multiple opportunities for drug repurposing: Primary screen for Rh41 cells (AID 1347108);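 further: luminescence drop marks cytotoxic hits; nearly all actives have a fitted effect of over 70% in size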
Summary of the method: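 500-1,000 cells/well; 5 h pre-incubation 37 °C/5% CO2; compound pinned; 48 h; CellTiter-Glo, 15 min RT; luminescence. MIPE 11-pt from 0.78 nM, NPC 8-pt from 0.59 nM final. Bortezomib 2.3 µM final as positive control.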
Further: series mostly up to about 46 µM.

In the case of CCC1C(=O)OCC1Cc1cncn1C (stereo unspecified), the Potency [1] is reported as “inactive”, the Potency [2] is reported as “inactive” and the Potency [3] is reported as “inactive”.

With O=C(O)Cc1ccc2c(c1)C(=O)c1ccccc1CO2 the Potency [1] was “inactive”, the Potency [2] was “inactive” and the Potency [3] was “inactive”.

In the case of Nc1nc2ccc([N+](=O)[O-])cc2s1, the Potency [1] is reported as “inactive”, the Potency [2] is reported as “inactive” and the Potency [3] is reported as “inactive”.

With CC(C(=O)O)c1ccc2c(c1)[nH]c1ccc(Cl)cc12 (stereo unspecified) the Potency [1] was “inactive”, the Potency [2] was “inactive” and the Potency [3] was “inactive”.

For CN(C)CCn1nnnc1SCC1=C(C(=O)O)N2C(=O)[C@@H](NC(=O)Cc3csc(N)n3)[C@H]2SC1, the Potency [1] was “inactive”, the Potency [2] was “inactive” and the Potency [3] was “inactive”.

With Nc1ccc(O)c(C(=O)O)c1 the Potency [1] was “inactive”, the Potency [2] was “inactive” and the Potency [3] was “inactive”.

With O=C(O)Cc1ccc(-c2ccccc2)cc1 the Potency [1] was “inactive”, the Potency [2] was “inactive” and the Potency [3] was “inactive”.

In the case of CC(C(=O)O)c1ccc(C(=O)c2cccs2)cc1 (stereo unspecified), the Potency [1] is reported as “inactive”, the Potency [2] is reported as “inactive” and the Potency [3] is reported as “inactive”.

With Nc1c(CC(=O)O)cccc1C(=O)c1ccc(Br)cc1 the Potency [1] was “inactive”, the Potency [2] was “inactive” and the Potency [3] was “inactive”.

With COc1cc(NC(C)CCCN)c2ncccc2c1 (stereo unspecified) the Potency [1] was “inactive” and the Potency [2] was “inactive”.

For CO[C@@]1(NC(=O)Cc2cccs2)C(=O)N2C(C(=O)O)=C(COC(N)=O)CS[C@@H]21, the Potency [1] was “inactive”, the Potency [2] was “inactive” and the Potency [3] was “inactive”.

For c1ccc2sc(SN3CCOCC3)nc2c1, the Potency [1] was “inactive”, the Potency [2] was “inactive” and the Potency [3] was “inactive”.

In the case of CNC(=O)c1c(I)c(NC(=O)CCCCC(=O)Nc2c(I)c(C(=O)O)c(I)c(C(=O)NC)c2I)c(I)c(C(=O)O)c1I, the Potency [1] is reported as “inactive”, the Potency [2] is reported as “inactive” and the Potency [3] is reported as “inactive”.

In the case of Cc1ccc2c(n1)Oc1ccc(C(C)C(=O)OCC(=O)N(C)C)cc1C2 (stereo unspecified), the Potency [1] is reported as “inactive”, the Potency [2] is reported as “inactive” and the Potency [3] is reported as “inactive”.

For CC(C)OC(=O)c1cc(C(=O)OC(C)C)cc([N+](=O)[O-])c1, the Potency [1] was “inactive”, the Potency [2] was “inactive” and the Potency [3] was “inactive”.

For CC(=O)c1ccc(OCC(=O)N2CCCCC2)cc1, the Potency [1] was “inactive”, the Potency [2] was “inactive” and the Potency [3] was “inactive”.

For CC(C(=O)O)c1ccc(C(=O)c2ccccc2)s1 (stereo unspecified), the Potency [1] was “inactive”, the Potency [2] was “inactive” and the Potency [3] was “inactive”.

In the case of CN1CCN(c2cc3c(nn2)Oc2ccccc2N3C)CC1, the Potency [1] is reported as “inactive”, the Potency [2] is reported as “inactive” and the Potency [3] is reported as “inactive”.

For O=C(Nc1ccc(C(=O)O)c(O)c1)c1ccccc1, the Potency [1] was “inactive”, the Potency [2] was “inactive” and the Potency [3] was “inactive”.

In the case of CCCCCCOc1ccccc1C(N)=O, the Potency [1] is reported as “inactive”, the Potency [2] is reported as “inactive” and the Potency [3] is reported as “inactive”.

In the case of CCOc1ccc2nc(S(N)(=O)=O)sc2c1, the Potency [1] is reported as “inactive”, the Potency [2] is reported as “inactive” and the Potency [3] is reported as “inactive”.

For Nc1ccc(O)c([N+](=O)[O-])c1, the Potency [1] was “inactive”, the Potency [2] was “inactive” and the Potency [3] was “inactive”.

For O=c1[nH]c2ccccc2n1CCCN1CCN(C(c2ccccc2)c2ccccc2)CC1, the Potency [1] was “inactive” and the Potency [2] was “inactive”.

With Cc1cc(O)c2ccccc2c1O the Potency [1] was “inactive”.

With CN1CC(=O)N/C1=N/C(=O)Nc1cccc(Cl)c1 the Potency [1] was “inactive”, the Potency [2] was “inactive” and the Potency [3] was “inactive”.

With O=C(O)c1ccccc1Nc1cccc(C(F)(F)F)c1 the Potency [1] was “inactive”, the Potency [2] was “inactive” and the Potency [3] was “inactive”.

With Cc1nc2ccccc2n1Cc1ccc(Cl)cc1 the Potency [1] was “inactive” and the Potency [2] was “inactive”.

With Nc1cc(-c2ccncc2)c[nH]c1=O the Potency [1] was “inactive”, the Potency [2] was “inactive” and the Potency [3] was “inactive”.

With CC1(C)S[C@@H]2[C@H](NC(=O)[C@H](N)c3ccccc3)C(=O)N2[C@H]1C(=O)O the Potency [2] was “inactive” and the Potency [3] was “inactive”.

In the case of COc1ccnc2c1CCCCC2S(=O)c1nc2ccccc2[nH]1 (stereo unspecified), the Potency [2] is reported as “inactive” and the Potency [3] is reported as “inactive”.

In the case of C#C[C@]1(O)CC[C@H]2[C@@H]3CCc4cc(O)ccc4[C@H]3CC[C@@]21C, the Potency [2] is reported as “inactive”.

With CCCCCCCC/C=C/C(=O)O the Potency [2] was “inactive” and the Potency [3] was “inactive”.

In the case of O=C1CN(/N=C/c2ccc([N+](=O)[O-])o2)C(=O)N1, the Potency [2] is reported as “inactive”.

In the case of COC(=O)C1=C(C)NC(C)=C(C(=O)OCC(C)C)C1c1ccccc1[N+](=O)[O-] (stereo unspecified), the Potency [2] is reported as “inactive”.

In the case of C[N+]1(C)[C@@H]2CC(OC(=O)[C@H](CO)c3ccccc3)C[C@H]1[C@@H]1O[C@@H]12 (stereo partly specified), the Potency [1] is reported as “inactive”, the Potency [2] is reported as “inactive” and the Potency [3] is reported as “inactive”.
